High-throughput results (PubChem)
Only some compounds are listed: those with a hit (about 4.2% of all), similar ones and a draw of the others.
TCR activator = activators of T cell receptors; 330,000 tested, under 10 active; Potency, µM (series often up to 9.22 µM), for inactives: at the highest dose activation of IL-2 secretion, actives largely listed as activators; primary human leukocytes, anti-CD3, IL-2 HTRF, 48 h; note: % of control where 0% means no effect
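48 hr co-incubation of compounds, a-CD3 beads and primary human leukocytes; IL-2 quantified homogeneously by HTRF with anti-IL-2 K and d2 conjugates.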
ClpP mod = qHTS Assay for Activators of ClpP. ATP-dependent Clp protease proteolytic subunit (Bacillus subtilis (strain 168)), P80244. purified B. subtilis ClpP, FRET peptide cleavage, 20 min. Potency, µM (titrated, usually from 57.5 µM), inactives show top-dose activity change, negative = active. hit rate 1.9% among 340,000. AID 651965, 2013; active = well fitted falling curve with a large enough effect; inconclusive = small, poorly fitted or top-dose-only effect; inactive = no such curve, though single readings can be large or run the other way; note: potency is the fitted concentration of half-maximal effect; the source files actives as falling curves though it sought activators and does not explain the sign; nearly all actives have a fitted effect of over 65% in size
Target sequence (P80244 whole entry, looked up): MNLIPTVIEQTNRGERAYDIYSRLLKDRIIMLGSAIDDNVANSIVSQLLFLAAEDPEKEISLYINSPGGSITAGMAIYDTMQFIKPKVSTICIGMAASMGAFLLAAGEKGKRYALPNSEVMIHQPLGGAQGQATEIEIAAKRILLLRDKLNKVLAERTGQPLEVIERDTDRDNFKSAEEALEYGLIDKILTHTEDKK
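ClpP 10 microg/mL final, pH 8 Tris/KCl buffer with BSA, glycerol, Tween-20; compound pinned in; FRET-FV substrate; RT 20 min; Ex320/Em430; ΔFRET vs ADEP 5.8 microM, DMSO, no enzyme.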
uPA surface inh = blocks generation of uPA at the cell surface. hit rate 0.31% among 330,000. Potency, µM (doses to about 38.3 µM), for inactives: at the highest dose activity change, negative = inhibition, hits mostly inhibitors. AID 540303. cell surface uPA generation assay, qHTS; active = well fitted inhibition curve with a large enough effect; inconclusive = small, poorly fitted or top-dose-only effect; inactive = no such curve, though single readings can be large or run the other way; tested in mouse RAW 264.7 cells; note: potency is the fitted concentration of half-maximal effect; % is set by controls: 0 for no effect and ±100 for the full control effect; nearly all actives have a fitted effect of over 55% in size
Sfp PPTase inh = inhibitors of Bacillus subtilis Sfp phosphopantetheinyl transferase; Biochemical Sfp PPTase activity, qHTS; hit rate 3.5% among 310,000; Potency, µM, inactives show largest response in the series, negative = inhibition, usual class: inhibitors;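 note: the enzyme is Sfp with the accession as filed and its product quenches rhodamine fluorescence; potency is the fitted concentration of half-maximal effect; 0% = enzyme reaction without inhibitor and -100% = no enzyme wells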
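Reaction rates are the 30-min fluorescence difference (ex 525, em 598 nm) in wells containing 15 nM Sfp, 5 uM rhodamine-CoA and 12.5 uM BHQ-2-YbbR at pH 7.6 with 10 mM MgCl2.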
An asterisk follows results filed as active; ? = inconclusive; / = no result given; ! = not active in a repeat; [ ] = dose if it differs, or a comment. Unless noted, calls come from the whole dose curve; as a rule, active = well fitted curve in the direction sought with a large enough effect; inconclusive = small, poorly fitted or top-dose-only effect, or another doubt; inactive = no such curve, though single readings can be large; an effect the other way counts as inactive or inconclusive.

SMILES	TCR activator	ClpP mod	uPA surface inh	Sfp PPTase inh
COc1ccc(OC)c(N(CC(=O)NCc2ccccc2)S(=O)(=O)c2ccc(OC)c(OC)c2)c1	4%	2%	-3%	50µM*
O=C(Nc1ccc2ccccc2c1)c1ccc(Cl)cc1	-3%	-4%	10µM*	5%
Fc1ccc(/C=N/n2cnn(Cc3ccccc3Cl)c2=S)cc1	/	/	1%	50µM*
CN(C)S(=O)(=O)c1ccc(NC(=O)CN2CCCCCC2)cc1	4%	/	-3%	9%
COc1cc(C(=O)NCC(c2cccs2)N2CCOCC2)ccc1OCc1ccc(Cl)cc1 (configuration not stated)	/	-3%	/	/
O=C1c2cccc3cccc(c23)C(=O)N1CC1CCN(S(=O)(=O)c2ccccc2)CC1	-3%	/	-1%	/
CCOc1ccc(/C=C/[N+](=O)[O-])c2ccccc12	-3%	-1%	/	8.9µM*
CC(C)N1C(=O)CSC1c1ccc(Br)cc1 (configuration not stated)	/	/	2%	-7%
CC1CCC(C(C)C)C(OC(=O)Cn2c(-c3ccccc3)[n+](C)c3ccccc32)C1 (configuration not stated)	1%[46.1 µM]	-3%	4.5µM*!	-9%
C/C(CCC(=O)OC[C@H]1O[C@H](C#Cc2ccccc2)C=C[C@@H]1Oc1ccc(C)cc1)=N\O[C@@H](C)CN1CCCCc2nc(C)c(C)cc21	/	/	/	-5%
O=[N+]([O-])c1ccc(Cl)c2c1C1C=CCC1C(c1ccccn1)N2 (configuration not stated)	0%	/	-3%	28µM*
Cc1ccc(CSCC(=O)Nc2ccc(N3CCOCC3)cc2N2CCOCC2)cc1	2%	35µM*	4%	/
CCCCOC(=O)c1ccc(NC(=O)/C(C#N)=C/c2ccc(-c3ccccc3)o2)cc1	/	1%	/	/
CCCCc1nc2c(c3c1C[C@H](C)OC3)CN(C(=O)COC)CC2	/	/	/	-11%
COc1ccccc1/C=C/C(=O)c1cc(Br)ccc1OC(=O)c1ccco1	7%	-1%	-14%	/
CCOC(=O)c1cnc(-n2nc(C)cc2C)nc1NCCc1ccccc1	-7%	-29%	0%	50µM*
COc1ccc(-c2cc(-c3cccs3)c(C#N)c(SCC(=O)NCc3ccco3)n2)cc1	/	?	-9%	56µM*
CCCn1cc(S(=O)(=O)c2cc(C)ccc2C)c(=O)c2cc(F)c(N3CCN(CC)CC3)cc21	/	4%	/	/
COc1cc([N+](=O)[O-])ccc1NC(=S)Nn1cnnc1	-4%	-3%	1%	20µM*
Cc1ccc(/C=C/C2=Cc3c(sc(NC(=O)CSc4n[nH]c(N)n4)c3C#N)C(C)(C)C2)o1	/	/	/	2.5µM*
O=C(c1ccc(CS(=O)c2ccccc2Cl)o1)N1CCN(c2cccc(C(F)(F)F)c2)CC1 (configuration not stated)	/	0%	/	/
O=C(CSc1oc(-c2cccs2)nc1S(=O)(=O)c1ccccc1)NC1CCCCC1	4%	-24%	/	40µM*
S=C(c1ccc(-c2cccc(Cl)c2)o1)N1CCCCC1	9%	/	-8%	-43%
CCc1ccc(CNC(=O)C(CC)n2ccc3cc(S(=O)(=O)N4CCCCC4)ccc32)cc1 (configuration not stated)	/	-4%	/	/
O=C(CCn1cnnn1)N1CCCC(Nc2ccc(F)c(F)c2)C1 (configuration not stated)	4%	32µM*	-34%	5%
SMILES	TCR activator	ClpP mod	uPA surface inh	Sfp PPTase inh
O=C(Cn1c(=O)oc2ccccc21)Nc1n[nH]c(=S)s1	3%	-2%	-13%	32µM*
Cn1c(NCCCO)nc2c(c1=O)C1(CCCCC1)Cc1ccccc1-2	-2%	28µM*	7%	1%
O=C(O)COc1ccc(NC(=O)c2ccc3c(c2)C(=O)N(C2CCCCC2)C3=O)cc1	/	-6%	3%	0%
COc1ccc(-c2nc3sc(CCNC(=O)C(=O)Nc4ccccc4C#N)c(C)n3n2)cc1	/	-4%	/	/
Cc1cc2cc(C=O)c(Cl)nc2cc1C	1%	-3%	0%	32µM*
CCn1c(=O)c(=O)[nH]c2cc(C(=O)NC3CC3)ccc21	2%[46.1 µM]	32µM*	1%	12%
CCOC(=O)C1=C(C)NC(=O)CC1c1cc2c(cc1Br)OCO2 (configuration not stated)	-5%	2%	1%	19%
CN1C2CCC1CC(NS(=O)(=O)c1cc(Cl)c(Cl)cc1Cl)C2 (configuration not stated)	-7%	35µM*	13%	7%
COc1ccc2c(C)cc3n[nH]c(=S)n3c2c1	4%	-22%	1%	16µM*
Cc1ccc(NC(=S)N2CCN(S(=O)(=O)c3ccc(F)cc3)CC2)cc1	8%	1%	1%	17%
O=C(O)/C=C/c1ccc2noc(-c3ccccc3)c2c1	8%	1%	22%	50µM*
